# Screen size: about 290,000 compounds; about 160 (0.055%) were called active. Rule as the data show it: active = inhibition above about 50%; inactive = the rest. This excerpt belongs to a sample that is enriched for actives.
# Molecular target: Tyrosine-protein phosphatase non-receptor type 22 (Homo sapiens) (UniProt Q9Y2R2)
# Experiment: PTPN22 lymphoid phosphatase activity blockers – biochemical, fluorescence intensity, uHTS (AID 1779);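 also: plate controls were vehicle with enzyme for no effect and no enzyme for full effect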
# Conditions: recombinant LYP phosphatase, at 11.5 µM, active compounds read high
# Tyrosine-protein phosphatase non-receptor type 22 (Homo sapiens), sequence (Q9Y2R2 whole entry, looked up): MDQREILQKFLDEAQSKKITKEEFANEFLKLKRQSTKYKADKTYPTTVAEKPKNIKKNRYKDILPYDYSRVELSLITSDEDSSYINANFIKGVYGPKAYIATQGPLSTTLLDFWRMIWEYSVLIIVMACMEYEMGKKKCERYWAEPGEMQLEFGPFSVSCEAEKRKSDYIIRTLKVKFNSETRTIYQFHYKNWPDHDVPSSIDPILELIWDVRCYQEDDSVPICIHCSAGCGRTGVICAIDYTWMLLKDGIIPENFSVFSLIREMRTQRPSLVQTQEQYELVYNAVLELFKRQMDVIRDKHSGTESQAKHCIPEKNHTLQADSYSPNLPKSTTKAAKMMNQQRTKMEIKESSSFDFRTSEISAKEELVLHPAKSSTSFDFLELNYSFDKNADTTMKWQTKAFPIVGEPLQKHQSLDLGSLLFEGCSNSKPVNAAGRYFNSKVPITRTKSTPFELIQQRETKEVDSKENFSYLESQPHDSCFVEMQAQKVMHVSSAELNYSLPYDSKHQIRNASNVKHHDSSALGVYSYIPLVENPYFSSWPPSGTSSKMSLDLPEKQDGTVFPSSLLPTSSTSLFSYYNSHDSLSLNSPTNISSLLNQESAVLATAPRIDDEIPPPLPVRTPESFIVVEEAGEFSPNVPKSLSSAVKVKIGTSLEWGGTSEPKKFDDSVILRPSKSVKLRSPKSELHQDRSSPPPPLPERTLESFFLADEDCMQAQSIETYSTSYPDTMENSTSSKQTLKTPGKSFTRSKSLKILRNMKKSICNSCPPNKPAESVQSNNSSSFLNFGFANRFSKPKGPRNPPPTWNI
row,SMILES,inhibition
1,NS(=O)(=O)c1cc(C(=O)OCC(=O)N2CCOCC2)ccc1Cl,-4% (inactive)
2,CCOC(=O)c1ccc(NC(=O)c2nn(CC)cc2Br)cc1,-4.5% (inactive)
3,COCCNC(=O)c1c(CSc2ccccc2)noc1C(=O)NCc1ccccc1,-2.5% (inactive)
4,CCOC(=O)N1CCN(C(=O)C(CC)n2nc(C)c3sc4ccccc4c3c2=O)CC1 (stereo unspecified),4.4% (inactive)
5,Cc1ccc(C)c(CN2C(=O)COc3ccc(C(=O)c4ccccc4C(=O)O)cc32)c1,57.9% (active)
6,Cn1cccc1Cc1nnc(SCC(=O)Nc2ccccc2F)n1-c1ccc(F)cc1,8.3% (inactive)
7,O=C1CC(c2ccccc2)CN1C(=O)c1cccnc1 (stereo unspecified),-10.4% (inactive)
8,O=C1C=C(NCc2ccccc2)CCC1,-5.3% (inactive)
9,CCSc1nnc(NC(=O)C2CC=CCC2C(=O)O)s1 (stereo unspecified),0.6% (inactive)
10,COc1ccc(N(CC(=O)NC(C)C)C(=O)CCC(=O)Nc2ccccn2)cc1,67.8% (active)
11,COc1ccc(C(=O)Nc2ccc(Cl)cn2)cc1Cl,0.7% (inactive)
12,Nc1ccc2nc3c(=O)[nH]c(=S)[nH]c3nc2c1,58.3% (active)
13,CCC(=O)N1CCc2nc(-c3ccccc3)sc2C1,-5.1% (inactive)
14,CC(=O)c1ccc(N2CCN(C(=O)CCN3C(=S)NC(C)(C)CC3C)CC2)cc1 (stereo unspecified),1% (inactive)
15,O=C(CCN1C(=O)c2ccccc2C1=O)NCc1ccco1,-4.2% (inactive)
16,CCCCOc1ccc(CN2CCCCC2)cc1,67.8% (active)
17,COCCCNc1nc2c(-c3ccc(C)cc3)nnn2c2ccccc12,-6.1% (inactive)
18,CCOc1ccccc1/C=N/OCC(=O)NCc1ccc(F)cc1,-5.5% (inactive)
19,Cc1cc(NC(=O)Cn2c(=O)n(CCCCC(=O)NC3CCN(Cc4ccccc4)CC3)c(=O)c3ccccc32)n[nH]1,73.8% (active)
20,Cc1cc([N+](=O)[O-])ccc1N1C(=O)c2ccc(C(=O)Nc3ccccc3C(=O)O)cc2C1=O,-5.4% (inactive)
21,O=C(Cc1cccs1)N1CCN(c2ccc([N+](=O)[O-])cc2)CC1,70% (active)
22,CS(=O)(=O)N(CC(=O)N1CCN(c2cccc(Cl)c2)CC1)c1cccc(F)c1,4.5% (inactive)
23,O=C(O)CCCN1C(=O)/C(=C\c2ccc(-c3nc4ccccc4s3)o2)SC1=S,6.8% (inactive)
24,C=CCNc1nc(C(F)(F)F)nc2c1nnn2Cc1ccccc1Cl,-2.4% (inactive)

row,SMILES,inhibition
1,O=C(Nc1ccccc1)C1=C[C@@H](C2CCCCC2)C[C@@H](OCCCCO)O1,2.1% (inactive)
2,O=C(CCc1c[nH]c2ccccc12)OCc1cccc([N+](=O)[O-])c1,-6% (inactive)
3,Cc1ccccc1Cn1cc(NC(=O)c2nn(C)cc2Cl)cn1,60.2% (active)
4,CCOC(=O)c1ccc(NC(=S)Nc2ccccc2)cc1,-5.5% (inactive)
5,Cc1cccc(-n2cc(CN3CCN(C(=O)c4ncn[nH]4)CC3)c(-c3cccc(F)c3)n2)c1,56.5% (active)
6,COC(=O)c1ccc(CSc2nc(-c3ccccc3)cs2)o1,-2.6% (inactive)
7,Cc1cccc(NC(=S)N=Nc2c(O)n(CN3CCOCC3)c3ccccc23)c1C,-4.1% (inactive)
8,COC(=O)C(C(=O)NCC1CCCO1)C1CCCC1 (stereo unspecified),-6.5% (inactive)
9,CC1=N/C(=C/c2ccco2)C(=O)O1,-3.8% (inactive)
10,CCNc1nc(N)nc(-c2cc(Cl)ccc2OC)n1,-2.6% (inactive)
11,O=C(N/N=C/c1ccccn1)c1ccc(Cl)c(Cl)c1,72% (active)
12,Clc1ccccc1CNCC1CCCO1 (stereo unspecified),-13.9% (inactive)
13,O=C(N=C1SC2CS(=O)(=O)CC2N1Cc1ccccc1Cl)C1CC1 (stereo unspecified),-11.3% (inactive)
14,CCN(CC)C(=O)c1sc(NC(=O)Cc2ccccc2)c(C#N)c1C,-7.8% (inactive)
15,Cc1c(N=Cc2cc(Br)cc(Br)c2O)cccc1C(=O)O,-7.4% (inactive)
16,COc1cc2c(cc1OC)C(C(=O)N1CCCC1)C(c1ccccc1F)N(C)C2=O (stereo unspecified),-2.7% (inactive)
17,CC1=NN(C(=O)c2ccc(Cn3cc([N+](=O)[O-])cn3)cc2)C(O)(C(F)(F)F)C1 (stereo unspecified),-3.4% (inactive)
18,COC(=O)C(C(=O)NCC1CCCO1)C1CCCCCC1 (stereo unspecified),86.6% (active)
19,COc1ccc(OC)c2c1nc1n2CCS1,-2.7% (inactive)
20,CCC(C)NCCOCCOc1ccc(Cl)c(C)c1C (stereo unspecified),76.9% (active)
21,Cc1cccc(NC(=O)c2ccc(OC3CSC3)cc2)c1,-5% (inactive)
22,COc1cc(/C=C(\C#N)C(=O)Nc2cccc(C(=O)O)c2)ccc1OCc1ccc(C)cc1,-1.7% (inactive)
23,NC(=O)CC(NC(=O)Cc1ccc(Br)cc1)c1ccc(NC2CCC2)c([N+](=O)[O-])c1 (stereo unspecified),-1.3% (inactive)
24,COc1ccc(C(=O)N2CCN(C(=O)c3ccncc3)CC2)cc1,-9.1% (inactive)

row,SMILES,inhibition
1,c1cc(-n2nnc3cnccc32)ccn1,-4.3% (inactive)
2,COc1ccc(CCNC(=O)CCC(=O)N2CCN(S(=O)(=O)c3ccccc3)CC2)cc1OC,-4.5% (inactive)
3,Cc1cc2nc(Cl)c(Cl)nc2cc1C,-2.6% (inactive)
4,Cc1ccc2c(c1)N(C(=O)CCC(=O)NCc1cccc(Cl)c1)CC(C)O2 (stereo unspecified),-4% (inactive)
5,CCn1cc(CNC(=O)c2cc([N+](=O)[O-])c(C)c([N+](=O)[O-])c2)cn1,55.6% (active)
6,Cc1cccn2c(=O)c3cc(C(=O)NC4CCCCC4)c(=N)n(CCN4CCOCC4)c3nc12,-35.6% (inactive)
7,CSc1ccccc1NC(=O)CSc1nnc(Cc2ccccc2)o1,-12.7% (inactive)
8,CCOC(=O)N1CCN(S(=O)(=O)c2cc(Br)cc3c2N(C(C)=O)C(C)C3)CC1 (stereo unspecified),3% (inactive)
9,CCN(CC)CCNC(=O)Cc1nn(CC)c(=O)c2ccccc12,-9.1% (inactive)
10,Cc1ccccc1OCC(=O)N/N=C/c1ccco1,-3.4% (inactive)
11,Cc1cc(C(=O)NCCCN2CCCC2=O)cs1,75.4% (active)
12,CCCCN(C)CCC(=O)Nc1ccc2c(c1)CCC2,-2.9% (inactive)
13,COCCn1c(=N)c(S(=O)(=O)c2ccc(Br)cc2)cc2c(=O)n3ccccc3nc21,67.5% (active)
14,CCOC(=O)c1ccc(-c2ccc3c(=O)c4ccccc4n(C)c3c2)cc1F,-15.2% (inactive)
15,CCOC(=O)c1c(C)[nH]c(C)c1C(=O)CSc1nc2ccccc2n1CC,-7.1% (inactive)
16,O=C(OC1CCOC1=O)c1cccc(S(=O)(=O)N2CCc3ccccc3C2)c1 (stereo unspecified),-8.2% (inactive)
17,CCCS(=O)(=O)N1CCc2ccc(NC(=O)C3CCCO3)cc2C1 (stereo unspecified),-11.2% (inactive)
18,CC(C)n1c(C(=O)OCC(=O)NCc2ccc3c(c2)OCO3)cc2sccc21,-13% (inactive)
19,CC(=O)N1CCN(c2ccc(NC(=O)c3ccc(OCc4ccccc4)cc3)cc2)CC1,-3.8% (inactive)
20,CC(=O)c1ccc(-n2c(CCC(=O)O)ccc2-c2ccc(C)cc2)cc1,-5.2% (inactive)
21,C=CCN(CC=C)C(=S)NC(=O)/C=C/c1ccccc1,2.6% (inactive)
22,C[C@H](NC(=O)Nc1cccc(C(F)(F)F)c1)C(=O)O,-5.3% (inactive)
23,COCCn1c(C)cc(C(=O)COc2ncnc3ccc(Br)cc23)c1C,-1.5% (inactive)
24,Cc1cccc(NC(=O)CN2C(=O)/C(=C3\SC(=S)N(CC4CCCO4)C3=O)c3ccccc32)c1 (stereo unspecified),-7.3% (inactive)

row,SMILES,inhibition
1,O=C(Cn1c(=O)n(-c2cccc(C(F)(F)F)c2)c(=O)c2sccc21)NCC1CCCO1 (stereo unspecified),-9.3% (inactive)
2,Cc1ccc(N2CCN(CCCN3C(=O)C4CCCN4C3=O)CC2)cc1 (stereo unspecified),1.4% (inactive)
3,COC(=O)c1ccc2c(c1)NC(=O)C(N1CCCCC1)S2 (stereo unspecified),1% (inactive)
4,COc1ccccc1OCC(=O)OCC(=O)Nc1ncc(Cl)cc1Cl,-9.7% (inactive)
5,COCCN1C(=O)/C(=C2/C(=O)N(CC(=O)Nc3ccccc3Cl)c3ccccc32)SC1=S,-3.5% (inactive)
6,COc1ccc(C(=O)NCCNC(C)=O)cc1S(=O)(=O)NCc1ccc(Cl)cc1,-8.9% (inactive)
7,CCC1CCCCN1CCCNC(=O)c1ccc(CS(=O)(=O)Cc2ccccc2F)o1 (stereo unspecified),56.2% (active)
8,CCCc1nc(SCC(=O)c2ccc(OC)cc2)c2c(=O)n(C)c(=O)n(C)c2n1,7.4% (inactive)
9,O=C(Nc1nccs1)c1ccc(S(=O)(=O)c2ccccc2)cc1,-4.6% (inactive)
10,CS(=O)(=O)N1CCN(C(=O)c2ccncc2)CC1,-7.1% (inactive)
11,O=C(c1cccs1)N1CCCC1,-12% (inactive)
12,C=CCc1cccc2cc(C(=O)Nc3ccc(S(=O)(=O)Nc4nnc(CC)s4)cc3)c(=O)oc12,71.3% (active)
13,CC(=Nc1ccccc1)c1sc2ccccc2c1O,2% (inactive)
14,Cc1ccc(/C(O)=C2/C(=O)C(=O)N(CCN3CCOCC3)C2c2cccnc2)cc1 (stereo unspecified),-3.8% (inactive)
15,O=C(c1ccc2c(c1)OCO2)N1CCC2(CC1)Oc1ccc(Cl)cc1C(=O)C21CC(c2ccccc2)=NO1 (stereo unspecified),5.7% (inactive)
16,O=C(CCN1C(=O)C2CC=C(Cl)CC2C1=O)NCc1ccccc1 (stereo unspecified),-1.9% (inactive)
17,COc1ccc(OC(C)C(=O)N2CCOCC2)cc1 (stereo unspecified),-9.8% (inactive)
18,Cc1ccc2c(c1)N(C(=O)CCC(=O)NCc1cccc(Br)c1)CC(C)O2 (stereo unspecified),90.4% (active)
19,C=CCc1ccc(OC)c(OC)c1,-8.6% (inactive)
20,COC(=O)C1=NN(C(=O)c2cccc(Cl)c2)C(O)(C(C)(C)C)C1 (stereo unspecified),65.7% (active)
21,CC(=O)Nc1ccc(NC(=O)c2c(-c3ccccc3Cl)noc2C)c(C)c1,-11.5% (inactive)
22,CCCOc1ccc(/C=N/NC(=O)CSc2ccccn2)cc1OC,0.2% (inactive)
23,COc1cccc(/C=N/NC(=O)c2cc3cc([N+](=O)[O-])ccc3s2)c1O,73.6% (active)
24,COc1cc(SC#N)ccc1N=Cc1c(C)[nH]n(-c2ccc(C)c(C)c2)c1=O,-5.7% (inactive)

# Reference: PubChem BioAssay AID1779 (Sanford-Burnham Center for Chemical Genomics, 2009)
